Results: PubChem BioAssay AID1159580 (chemical genetic matrix, 2015)
Several values for one entry are separate records, joined by “and”; a condition that tells them apart may be missing. Equal entries are not always repeated. Screen size: about 5,500 compounds; about 2,000 (36%) were called active. About 18% were inconclusive and are not listed. No stated cut-off is given here; in the data, active means normalized growth mostly below about 0.91 (no sharp cut-off); inconclusive means no clear call, values can overlap the other calls; inactive means mostly above about 0.92. The list shows a part of the results.

Test: chemical genetic growth profiling, strain panel (AID 1159580);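 further: tested at 20 µM; growth read once vehicle control cultures reached saturation at 30 °C; 1 = growth at the plate median or of vehicle wells; lower values mean less growth of the strain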
Details: S. cerevisiae deletion strains, growth OD

Measured: normalized growth

CC(=O)O[C@@H]1CC2C(C)(C)[C@H](O)CC[C@]2(C)C2CC[C@@]3(C)[C@H](c4ccoc4)OC(=O)C4OC43[C@@]21C (stereo partly specified)
inactive: locus YAL021C, strain ccr4, active compounds read low 0.991 | locus YAL026C, strain drs2, active compounds read low 1.03 | locus YAL030W, strain snc1, active compounds read low 1.01 | locus YBL061C, strain skt5, active compounds read low 1.01 | locus YBR009C, strain hhf1, active compounds read low 1.04 | locus YBR021W, strain FUR4, active compounds read low 0.974 | locus YBR023C, strain chs3, active compounds read low 1.02 | locus YBR171W, strain sec66, active compounds read low 1.02 | locus YBR229C, strain ROT2, active compounds read low 0.957 | locus YBR231C, strain swc5, active compounds read low 1.02 | locus YBR279W, strain paf1, active compounds read low 1.01 | locus YCL011C, strain gbp2, active compounds read low 1.01 | locus YCL016C, strain dcc1, active compounds read low 1.02 | locus YCL029C, strain bik1, active compounds read low 0.993 | locus YCL061C, strain MRC1, active compounds read low 1.02 | locus YCL069W, strain vba3, active compounds read low 1 | locus YCR088W, strain abp1, active compounds read low 1.01 | locus YDL005C, strain med2, active compounds read low 1.02 | locus YDL035C, strain GPR1, active compounds read low 0.984 | locus YDL040C, strain nat1, active compounds read low 1 | locus YDL074C, strain BRE1, active compounds read low 1 | locus YDL101C, strain DUN1, active compounds read low 0.998 | locus YDL134C, strain PPH21, active compounds read low 1.03 | locus YDL185W, strain tfp1, active compounds read low 0.97 | locus YDL192W, strain arf1, active compounds read low 0.999 | locus YDR001C, strain nth1, active compounds read low 1.01 | locus YDR069C, strain doa4, active compounds read low 1.04 | locus YDR101C, strain arx1, active compounds read low 0.967 | locus YDR137W, strain rgp1, active compounds read low 1.02 | locus YDR159W, strain sac3, active compounds read low 1.05 | locus YDR162C, strain NBP2, active compounds read low 0.999 | locus YDR195W, strain ref2 1.03 | locus YDR297W, strain sur2, active compounds read low 1.01 | locus YDR318W, strain mcm21, active compounds read low 0.996 | locus YDR334W, strain swr1, active compounds read low 1.01 | locus YDR335W, strain msn5, active compounds read low 1.03 | locus YDR388W, active compounds read low 1 | locus YDR392W, strain spt3, active compounds read low 0.834 | locus YDR502C, strain sam2, active compounds read low 1.01 | locus YEL003W, strain gim4, active compounds read low 1.03 | locus YEL037C, strain rad23, active compounds read low 1.01 | locus YEL061C, strain CIN8 (second series), active compounds read low 1.02 | locus YER015W, strain faa2, active compounds read low 1.01 | locus YER016W, strain bim1, active compounds read low 1.02 | locus YER110C, active compounds read low 0.98 | locus YER111C, strain swi4, active compounds read low 1.02 | locus YER155C, strain BEM2 (second series), active compounds read low 1.03 | locus YER155C, strain BEM2, active compounds read low 1.01 | locus YER167W, strain BCK2, active compounds read low 0.996 | locus YFR010W, strain ubp6, active compounds read low 1.04 | locus YGL078C, strain dbp3, active compounds read low 1.01 | locus YGL086W, strain mad1, active compounds read low 0.984 | locus YGL167C, strain pmr1, active compounds read low 1.01 | locus YGL173C, strain kem1, active compounds read low 1.01 | locus YGL227W, strain vid30, active compounds read low 1.02 | locus YGL240W, strain doc1, active compounds read low 1.04 | locus YGL248W, strain PDE1, active compounds read low 1.01 | locus YGL253W, strain hxk2, active compounds read low 0.997 | locus YGR135W, strain pre9, active compounds read low 1.05 | locus YGR252W, strain gcn5, active compounds read low 1.04 | locus YHR013C, strain ard1, active compounds read low 1.02 | locus YHR027C, strain rpn1, active compounds read low 1.01 | locus YHR030C, strain SLT2, active compounds read low 1.07 | locus YHR079C, strain IRE1 (second series), active compounds read low 0.983 | locus YHR079C, strain IRE1, active compounds read low 1.05 | locus YHR094C, strain hxt1, active compounds read low 0.989 | locus YHR129C, strain ARP1, active compounds read low 1.01 | locus YHR142W, strain chs7, active compounds read low 0.939 | locus YHR200W, strain rpn10, active compounds read low 0.996 | locus YIL066C, strain RNR3, active compounds read low 0.973 | locus YIL073C, strain SPO22, active compounds read low 0.958 | locus YIL125W, strain kgd1, active compounds read low 0.962 | locus YIR030C, strain dcg1, active compounds read low 0.988 | locus YJL092W, strain hpr5, active compounds read low 1.02 | locus YJL095W, strain BCK1 (second series), active compounds read low 1.02 | locus YJL095W, strain BCK1, active compounds read low 1.06 and 1.08 | locus YJL115W, strain asf1, active compounds read low 1.02 | locus YJL129C, strain trk1, active compounds read low 1 | locus YJL134W, strain LCB3, active compounds read low 0.991 | locus YJL154C, strain vps35, active compounds read low 0.999 | locus YJL164C, strain tpk1, active compounds read low 1.02 | locus YJL166W, strain qcr8, active compounds read low 1.02 | locus YJL168C, strain set2, active compounds read low 0.996 | locus YJL187C, strain SWE1 (second series), active compounds read low 1.02 | locus YJL187C, strain SWE1, active compounds read low 1.01 | locus YJR043C, strain POL32, active compounds read low 0.977
